# Experimental data published in publication PMC7862700, “An all-to-all approach to the identification of sequence-specific readers for epigenetic DNA modifications on cytosine”.
# Key:
# Assay in all cases: DAPPL (digital affinity profiling via proximity ligation, sequencing); 10 mM Tris-HCl pH 7.5, 50 mM NaCl, 1 mM DTT, 4% glycerol, room temperature, 30 min; GST-TFs on glutathione beads, 16-mer random dsDNA library, 0.1% formaldehyde crosslink after washing; high values mean tight binding
# [1] = target: T1, FLI1 (Homo sapiens, UniProt Q01543 1-452); settings: protein: recombinant; tags: N-terminal GST; dsDNA, one strand shown
# T1 sequence: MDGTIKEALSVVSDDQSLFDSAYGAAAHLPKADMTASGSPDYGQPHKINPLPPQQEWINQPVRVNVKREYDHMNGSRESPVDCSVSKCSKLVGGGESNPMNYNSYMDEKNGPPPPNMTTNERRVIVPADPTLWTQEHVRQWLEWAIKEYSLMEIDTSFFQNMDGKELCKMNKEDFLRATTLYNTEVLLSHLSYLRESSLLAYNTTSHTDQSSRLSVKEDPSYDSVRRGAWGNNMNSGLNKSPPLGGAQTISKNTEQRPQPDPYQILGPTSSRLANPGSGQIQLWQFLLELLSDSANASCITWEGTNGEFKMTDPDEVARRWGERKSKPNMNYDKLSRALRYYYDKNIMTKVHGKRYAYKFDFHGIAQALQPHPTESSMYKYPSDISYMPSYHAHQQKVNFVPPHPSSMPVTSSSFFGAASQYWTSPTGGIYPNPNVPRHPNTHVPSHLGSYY
# Outline: (§1)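 Pools of DNA-barcoded human transcription factors, expressed in yeast as GST fusions on glutathione beads and combined with a tag-only sample, were incubated with 200 nmole of a 16-mer random double-stranded DNA library. Incubation took 30 min at room temperature in Tris/NaCl/DTT/glycerol buffer and was followed by washing, 0.1% formaldehyde crosslinking, proximity ligation (BsaI/T4 ligase, 1 h, 37 °C), PCR amplification and sequencing on an Illumina NextSeq500. Binding signal is the ratio of a hexamer's read frequency for a factor to its frequency for the tag-only sample.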
# [2] = target: T2, ELK1 (Homo sapiens, UniProt P19419 1-428); settings: protein: recombinant; tags: N-terminal GST; dsDNA, one strand shown
# T2 sequence: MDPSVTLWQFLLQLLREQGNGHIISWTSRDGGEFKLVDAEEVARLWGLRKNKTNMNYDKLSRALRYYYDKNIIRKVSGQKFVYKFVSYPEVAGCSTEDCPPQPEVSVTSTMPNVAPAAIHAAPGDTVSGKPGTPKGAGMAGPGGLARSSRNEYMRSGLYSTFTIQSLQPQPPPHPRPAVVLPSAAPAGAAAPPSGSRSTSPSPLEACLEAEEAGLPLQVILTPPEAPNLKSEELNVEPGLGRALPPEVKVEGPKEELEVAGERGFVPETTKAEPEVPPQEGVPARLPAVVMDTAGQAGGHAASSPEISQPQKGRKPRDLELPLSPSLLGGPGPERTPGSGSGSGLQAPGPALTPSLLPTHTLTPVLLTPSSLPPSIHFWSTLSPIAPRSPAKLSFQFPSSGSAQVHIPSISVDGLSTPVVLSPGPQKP
# Outline: as §1
# [3] = target: T3, GABPA (Homo sapiens, UniProt Q06546 1-454); settings: protein: recombinant; tags: N-terminal GST; dsDNA, one strand shown
# T3 sequence: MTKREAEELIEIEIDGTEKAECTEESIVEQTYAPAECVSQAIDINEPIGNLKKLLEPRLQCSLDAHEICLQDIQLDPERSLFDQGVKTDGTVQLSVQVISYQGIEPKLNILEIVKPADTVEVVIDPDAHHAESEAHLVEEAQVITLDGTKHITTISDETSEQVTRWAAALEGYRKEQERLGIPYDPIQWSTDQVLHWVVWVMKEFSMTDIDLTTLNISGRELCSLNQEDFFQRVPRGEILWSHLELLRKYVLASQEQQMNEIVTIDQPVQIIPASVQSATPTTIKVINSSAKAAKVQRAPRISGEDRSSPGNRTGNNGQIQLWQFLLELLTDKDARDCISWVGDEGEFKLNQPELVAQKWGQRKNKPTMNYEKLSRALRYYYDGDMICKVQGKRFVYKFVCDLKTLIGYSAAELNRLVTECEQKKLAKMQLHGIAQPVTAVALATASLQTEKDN
# Outline: as §1
# [4] = target: T4, ERG (Homo sapiens, UniProt P11308 1-479); settings: protein: recombinant; tags: N-terminal GST; dsDNA, one strand shown
# T4 sequence: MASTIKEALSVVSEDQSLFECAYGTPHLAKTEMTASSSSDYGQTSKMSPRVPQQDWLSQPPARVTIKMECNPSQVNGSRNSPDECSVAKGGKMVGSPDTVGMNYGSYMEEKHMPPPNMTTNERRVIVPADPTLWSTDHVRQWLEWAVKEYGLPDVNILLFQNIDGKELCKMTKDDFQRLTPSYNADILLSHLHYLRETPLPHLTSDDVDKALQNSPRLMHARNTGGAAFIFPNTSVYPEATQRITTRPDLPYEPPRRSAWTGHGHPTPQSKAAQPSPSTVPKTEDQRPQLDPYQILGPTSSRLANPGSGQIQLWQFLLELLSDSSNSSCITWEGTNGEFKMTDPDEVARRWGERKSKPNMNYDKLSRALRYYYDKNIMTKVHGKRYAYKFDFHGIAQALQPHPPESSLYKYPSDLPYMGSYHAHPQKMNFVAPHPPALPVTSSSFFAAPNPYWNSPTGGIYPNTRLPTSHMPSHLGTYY
# Outline: as §1
# [5] = target: ELF1 (Homo sapiens, UniProt P32519 1-619); settings: protein: recombinant; tags: N-terminal GST; dsDNA, one strand shown
# ELF1, sequence (P32519 whole entry): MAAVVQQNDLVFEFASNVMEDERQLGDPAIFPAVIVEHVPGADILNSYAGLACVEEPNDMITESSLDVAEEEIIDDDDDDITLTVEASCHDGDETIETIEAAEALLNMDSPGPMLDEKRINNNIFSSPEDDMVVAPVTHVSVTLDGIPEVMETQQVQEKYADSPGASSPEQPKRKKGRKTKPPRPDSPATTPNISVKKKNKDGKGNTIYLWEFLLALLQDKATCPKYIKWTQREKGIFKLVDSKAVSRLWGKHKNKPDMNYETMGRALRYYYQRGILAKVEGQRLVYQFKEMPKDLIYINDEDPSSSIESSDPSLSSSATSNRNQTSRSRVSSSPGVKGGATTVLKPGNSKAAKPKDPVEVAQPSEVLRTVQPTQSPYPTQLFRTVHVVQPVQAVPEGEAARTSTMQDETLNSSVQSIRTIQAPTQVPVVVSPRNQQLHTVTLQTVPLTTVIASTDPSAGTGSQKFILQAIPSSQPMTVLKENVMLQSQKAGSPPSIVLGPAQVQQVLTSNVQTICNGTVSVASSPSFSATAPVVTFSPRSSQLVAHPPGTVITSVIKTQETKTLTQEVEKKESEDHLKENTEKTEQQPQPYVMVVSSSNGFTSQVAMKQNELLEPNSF
# Outline: as §1
# [6] = target: T5, EHF (Homo sapiens, UniProt Q9NZC4 1-300); settings: protein: recombinant; tags: N-terminal GST; dsDNA, one strand shown
# T5 sequence: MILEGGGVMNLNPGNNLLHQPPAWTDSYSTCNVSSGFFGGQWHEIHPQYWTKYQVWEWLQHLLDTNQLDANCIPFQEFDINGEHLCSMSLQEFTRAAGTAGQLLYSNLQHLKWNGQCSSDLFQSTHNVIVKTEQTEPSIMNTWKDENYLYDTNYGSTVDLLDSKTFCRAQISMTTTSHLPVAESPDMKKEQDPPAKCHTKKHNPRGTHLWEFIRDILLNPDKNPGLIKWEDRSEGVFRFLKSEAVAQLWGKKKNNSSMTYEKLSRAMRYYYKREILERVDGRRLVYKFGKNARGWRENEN
# Outline: as §1
# [7] = target: SPI1 (Homo sapiens, UniProt P17947 1-270); settings: protein: recombinant; tags: N-terminal GST; dsDNA, one strand shown
# Outline: as §1
# [8] = target: SPIB (Homo sapiens, UniProt Q01892 1-262); settings: protein: recombinant; tags: N-terminal GST; dsDNA, one strand shown
# SPIB, sequence (Q01892 whole entry): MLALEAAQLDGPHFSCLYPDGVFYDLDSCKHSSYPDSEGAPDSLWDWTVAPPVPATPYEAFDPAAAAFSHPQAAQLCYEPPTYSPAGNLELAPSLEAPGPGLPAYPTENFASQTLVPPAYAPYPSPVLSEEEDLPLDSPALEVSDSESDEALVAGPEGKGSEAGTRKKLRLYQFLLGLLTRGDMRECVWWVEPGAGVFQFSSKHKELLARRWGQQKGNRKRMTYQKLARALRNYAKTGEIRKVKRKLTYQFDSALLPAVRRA
# Outline: as §1
# [9] = target: T6, ELK3 (Homo sapiens, UniProt P41970 1-407); settings: protein: recombinant; tags: N-terminal GST; dsDNA, one strand shown
# T6 sequence: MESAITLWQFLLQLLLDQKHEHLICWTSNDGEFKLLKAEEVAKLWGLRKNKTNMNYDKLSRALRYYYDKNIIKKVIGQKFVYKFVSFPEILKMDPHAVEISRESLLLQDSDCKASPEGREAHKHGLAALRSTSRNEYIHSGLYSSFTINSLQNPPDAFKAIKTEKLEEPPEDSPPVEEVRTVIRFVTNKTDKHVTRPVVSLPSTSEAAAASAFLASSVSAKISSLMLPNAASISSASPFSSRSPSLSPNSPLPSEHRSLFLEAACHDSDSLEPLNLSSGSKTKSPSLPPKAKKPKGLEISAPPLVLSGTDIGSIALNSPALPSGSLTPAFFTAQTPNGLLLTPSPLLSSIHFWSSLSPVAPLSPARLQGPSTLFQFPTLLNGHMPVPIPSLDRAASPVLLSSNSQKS
# Outline: as §1
# [10] = target: T7, FEV (Homo sapiens, UniProt Q99581 1-238); settings: protein: recombinant; tags: N-terminal GST; dsDNA, one strand shown
# T7 sequence: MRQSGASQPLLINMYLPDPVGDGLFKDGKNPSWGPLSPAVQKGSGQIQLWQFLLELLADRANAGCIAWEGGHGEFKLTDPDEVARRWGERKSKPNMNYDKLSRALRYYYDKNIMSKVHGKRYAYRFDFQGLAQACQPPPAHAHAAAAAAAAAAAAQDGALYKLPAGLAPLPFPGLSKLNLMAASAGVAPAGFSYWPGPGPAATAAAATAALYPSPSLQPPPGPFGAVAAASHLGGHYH
# Outline: as §1
# [11] = target: ETV5 (Homo sapiens, UniProt P41161 1-510); settings: protein: recombinant; tags: N-terminal GST; dsDNA, one strand shown
# ETV5, sequence (P41161 whole entry): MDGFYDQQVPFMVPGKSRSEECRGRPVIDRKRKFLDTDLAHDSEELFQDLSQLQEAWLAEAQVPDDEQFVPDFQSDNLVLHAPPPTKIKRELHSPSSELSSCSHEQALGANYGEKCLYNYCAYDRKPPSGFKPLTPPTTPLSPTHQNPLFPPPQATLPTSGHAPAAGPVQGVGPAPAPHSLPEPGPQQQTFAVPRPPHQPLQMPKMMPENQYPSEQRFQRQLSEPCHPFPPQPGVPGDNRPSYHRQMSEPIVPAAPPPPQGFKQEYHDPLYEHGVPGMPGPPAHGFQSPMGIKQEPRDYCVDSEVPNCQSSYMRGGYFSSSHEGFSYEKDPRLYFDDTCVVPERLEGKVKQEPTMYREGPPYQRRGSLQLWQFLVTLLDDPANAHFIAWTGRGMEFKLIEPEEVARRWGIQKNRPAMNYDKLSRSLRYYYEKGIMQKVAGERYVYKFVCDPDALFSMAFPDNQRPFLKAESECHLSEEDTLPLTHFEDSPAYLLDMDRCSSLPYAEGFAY
# Outline: as §1
# [12] = target: HSF1 (Homo sapiens, UniProt Q00613 1-529); settings: protein: recombinant; tags: N-terminal GST; chain copies: 3; dsDNA, one strand shown
# HSF1, sequence (Q00613 whole entry): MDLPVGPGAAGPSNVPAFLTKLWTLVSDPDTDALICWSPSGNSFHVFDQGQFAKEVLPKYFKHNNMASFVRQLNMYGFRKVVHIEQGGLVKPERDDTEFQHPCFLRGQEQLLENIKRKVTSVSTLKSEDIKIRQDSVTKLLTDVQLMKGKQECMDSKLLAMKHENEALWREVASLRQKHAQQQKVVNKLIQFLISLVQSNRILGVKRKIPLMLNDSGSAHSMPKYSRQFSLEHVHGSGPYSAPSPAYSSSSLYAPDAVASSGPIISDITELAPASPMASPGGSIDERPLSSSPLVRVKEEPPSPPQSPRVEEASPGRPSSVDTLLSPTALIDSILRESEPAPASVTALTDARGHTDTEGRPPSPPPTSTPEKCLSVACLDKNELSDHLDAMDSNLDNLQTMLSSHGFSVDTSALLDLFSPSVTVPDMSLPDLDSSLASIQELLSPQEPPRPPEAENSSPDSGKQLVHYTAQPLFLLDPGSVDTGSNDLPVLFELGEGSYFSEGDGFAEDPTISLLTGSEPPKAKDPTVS
# Outline: as §1
# [13] = target: T8, SPIC (Homo sapiens, UniProt Q8N5J4 1-248); settings: protein: recombinant; tags: N-terminal GST; dsDNA, one strand shown
# T8 sequence: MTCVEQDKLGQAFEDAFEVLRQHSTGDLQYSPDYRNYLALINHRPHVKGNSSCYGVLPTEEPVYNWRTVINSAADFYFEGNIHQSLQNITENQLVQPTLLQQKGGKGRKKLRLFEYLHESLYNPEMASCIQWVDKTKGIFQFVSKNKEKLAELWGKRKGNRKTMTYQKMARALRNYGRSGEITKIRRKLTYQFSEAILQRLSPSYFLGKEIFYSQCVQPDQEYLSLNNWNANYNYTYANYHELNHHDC
# Outline: as §1
# [14] = target: ELF4 (Homo sapiens, UniProt Q99607 1-663); settings: protein: recombinant; tags: N-terminal GST; dsDNA, one strand shown
# ELF4, sequence (Q99607 whole entry): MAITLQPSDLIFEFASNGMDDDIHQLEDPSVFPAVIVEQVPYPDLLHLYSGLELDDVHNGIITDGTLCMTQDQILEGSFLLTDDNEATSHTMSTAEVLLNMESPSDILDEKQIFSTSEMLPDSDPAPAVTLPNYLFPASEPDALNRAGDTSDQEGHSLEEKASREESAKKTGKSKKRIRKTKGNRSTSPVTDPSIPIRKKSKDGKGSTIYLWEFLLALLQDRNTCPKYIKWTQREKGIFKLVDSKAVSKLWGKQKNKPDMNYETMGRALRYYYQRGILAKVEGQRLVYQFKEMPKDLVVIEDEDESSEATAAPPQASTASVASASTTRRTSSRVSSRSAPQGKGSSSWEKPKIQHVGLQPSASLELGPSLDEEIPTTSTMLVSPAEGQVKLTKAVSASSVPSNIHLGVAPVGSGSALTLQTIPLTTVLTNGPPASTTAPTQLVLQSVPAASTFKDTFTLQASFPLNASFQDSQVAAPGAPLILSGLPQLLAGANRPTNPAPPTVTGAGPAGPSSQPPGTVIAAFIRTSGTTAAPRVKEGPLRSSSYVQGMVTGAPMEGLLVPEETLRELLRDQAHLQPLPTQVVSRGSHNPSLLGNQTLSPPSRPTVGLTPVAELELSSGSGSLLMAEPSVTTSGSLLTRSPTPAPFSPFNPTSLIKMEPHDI
# Outline: as §1
# [15] = target: T9, ELK4 (Homo sapiens, UniProt P28324-2 1-405); settings: protein: recombinant; tags: N-terminal GST; dsDNA, one strand shown
# T9 sequence: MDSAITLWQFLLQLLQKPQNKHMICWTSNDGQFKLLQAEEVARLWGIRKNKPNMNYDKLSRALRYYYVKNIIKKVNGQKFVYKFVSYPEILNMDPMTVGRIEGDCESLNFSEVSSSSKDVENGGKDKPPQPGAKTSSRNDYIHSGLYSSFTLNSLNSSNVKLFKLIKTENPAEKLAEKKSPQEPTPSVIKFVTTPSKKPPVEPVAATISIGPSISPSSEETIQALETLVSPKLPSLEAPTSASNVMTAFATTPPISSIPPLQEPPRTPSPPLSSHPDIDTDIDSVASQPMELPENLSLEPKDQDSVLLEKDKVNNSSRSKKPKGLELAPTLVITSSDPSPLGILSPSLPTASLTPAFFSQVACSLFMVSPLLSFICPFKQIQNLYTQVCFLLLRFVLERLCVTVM
# Outline: as §1
# [16] = target: T10, ETV2 (Homo sapiens, UniProt O00321 1-342); settings: protein: recombinant; tags: N-terminal GST; dsDNA, one strand shown
# T10 sequence: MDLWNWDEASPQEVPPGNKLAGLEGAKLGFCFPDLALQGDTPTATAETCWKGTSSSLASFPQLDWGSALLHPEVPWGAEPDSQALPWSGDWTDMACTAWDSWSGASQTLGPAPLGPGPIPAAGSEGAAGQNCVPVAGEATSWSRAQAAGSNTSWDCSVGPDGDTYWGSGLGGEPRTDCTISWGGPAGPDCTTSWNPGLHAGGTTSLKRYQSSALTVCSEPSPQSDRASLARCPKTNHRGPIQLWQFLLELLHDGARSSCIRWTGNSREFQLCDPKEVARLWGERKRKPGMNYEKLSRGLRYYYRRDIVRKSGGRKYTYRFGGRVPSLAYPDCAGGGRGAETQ
# Outline: as §1
# [17] = target: T11, ELF3 (Homo sapiens, UniProt P78545 1-371); settings: protein: recombinant; tags: N-terminal GST; dsDNA, one strand shown
# T11 sequence: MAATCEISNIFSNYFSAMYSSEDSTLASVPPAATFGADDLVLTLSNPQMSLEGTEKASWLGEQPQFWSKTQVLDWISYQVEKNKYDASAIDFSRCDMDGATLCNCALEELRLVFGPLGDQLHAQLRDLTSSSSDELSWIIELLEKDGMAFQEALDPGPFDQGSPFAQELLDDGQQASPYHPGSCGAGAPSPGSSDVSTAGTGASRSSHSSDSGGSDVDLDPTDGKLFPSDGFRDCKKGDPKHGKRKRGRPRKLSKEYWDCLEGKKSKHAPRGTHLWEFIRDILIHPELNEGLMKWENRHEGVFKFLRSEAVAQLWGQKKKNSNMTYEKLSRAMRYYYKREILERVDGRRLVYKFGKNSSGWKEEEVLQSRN
# Outline: as §1
# [18] = target: CRX (Homo sapiens, UniProt O43186 1-299); settings: protein: recombinant; tags: N-terminal GST; dsDNA, one strand shown
# CRX, sequence (O43186 whole entry): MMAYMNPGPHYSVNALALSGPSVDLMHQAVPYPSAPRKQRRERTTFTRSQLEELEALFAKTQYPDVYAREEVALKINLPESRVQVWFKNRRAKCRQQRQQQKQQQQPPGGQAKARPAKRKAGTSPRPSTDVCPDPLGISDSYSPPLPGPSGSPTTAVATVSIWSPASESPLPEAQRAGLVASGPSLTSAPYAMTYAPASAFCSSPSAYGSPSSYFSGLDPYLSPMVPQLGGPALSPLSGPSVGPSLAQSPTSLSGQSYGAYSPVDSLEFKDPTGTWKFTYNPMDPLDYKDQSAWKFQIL
# Outline: as §1
# [19] = target: ETV1 (Homo sapiens, UniProt P50549 1-477); settings: protein: recombinant; tags: N-terminal GST; dsDNA, one strand shown
# ETV1, sequence (P50549 whole entry): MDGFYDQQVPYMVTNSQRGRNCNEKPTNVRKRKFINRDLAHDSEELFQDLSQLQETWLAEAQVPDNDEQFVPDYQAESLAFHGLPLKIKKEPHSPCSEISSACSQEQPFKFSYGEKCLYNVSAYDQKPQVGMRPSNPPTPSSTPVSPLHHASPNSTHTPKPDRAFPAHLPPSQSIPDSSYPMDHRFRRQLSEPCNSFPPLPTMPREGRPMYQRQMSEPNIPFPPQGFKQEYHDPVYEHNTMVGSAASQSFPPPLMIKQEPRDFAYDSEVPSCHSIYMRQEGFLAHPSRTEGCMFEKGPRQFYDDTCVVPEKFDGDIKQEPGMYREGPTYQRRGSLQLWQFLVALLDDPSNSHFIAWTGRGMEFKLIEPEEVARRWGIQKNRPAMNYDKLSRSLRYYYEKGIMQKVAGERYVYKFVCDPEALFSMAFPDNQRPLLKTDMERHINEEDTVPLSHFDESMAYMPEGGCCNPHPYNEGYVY
# Outline: as §1
sequence,measurement,setting,value
TATCCA,binding signal,[1],"1.3 fold enrichment (6-mer frequency, TF over GST control)"
same,binding signal,[2],"1.36 fold enrichment (6-mer frequency, TF over GST control)"
same,binding signal,[3],"1.3 fold enrichment (6-mer frequency, TF over GST control)"
same,binding signal,[4],"1.22 fold enrichment (6-mer frequency, TF over GST control)"
same,binding signal,[5],"1.29 fold enrichment (6-mer frequency, TF over GST control)"
same,binding signal,[6],"1.26 fold enrichment (6-mer frequency, TF over GST control)"
same,binding signal,[7],"1.27 fold enrichment (6-mer frequency, TF over GST control)"
same,binding signal,[8],"1.36 fold enrichment (6-mer frequency, TF over GST control)"
same,binding signal,[9],"1.37 fold enrichment (6-mer frequency, TF over GST control)"
same,binding signal,[10],"1.29 fold enrichment (6-mer frequency, TF over GST control)"
same,binding signal,[11],"1.27 fold enrichment (6-mer frequency, TF over GST control)"
same,binding signal,[12],"1.49 fold enrichment (6-mer frequency, TF over GST control)"
same,binding signal,[13],"1.4 fold enrichment (6-mer frequency, TF over GST control)"
same,binding signal,[14],"1.29 fold enrichment (6-mer frequency, TF over GST control)"
same,binding signal,[15],"1.33 fold enrichment (6-mer frequency, TF over GST control)"
same,binding signal,[16],"1.37 fold enrichment (6-mer frequency, TF over GST control)"
same,binding signal,[17],"1.31 fold enrichment (6-mer frequency, TF over GST control)"
same,binding signal,[18],"1.75 fold enrichment (6-mer frequency, TF over GST control)"
same,binding signal,[19],"1.27 fold enrichment (6-mer frequency, TF over GST control)"
